{"source": "PubChem BioAssay AID624167", "about": "(Sanford-Burnham Center for Chemical Genomics, 2012)"}
{"test": "inhibition of PEG-3 promoter-driven reporter – cell-based, HeLa, luciferase, CREF/GAPDH counter-screen panel, dose response (AID 624167)", "conditions": "CREF/GAPDH counter-screens; run 1, dose range 1, at 100 µM (top of the series)", "units": {"inhibition": "%"}}
{"smiles": "O=C(NNC(=O)c1cccnc1SCc1cccc([N+](=O)[O-])c1)c1ccccn1", "inhibition": 6.38}
{"smiles": "Cc1ccc(NC(=S)NC(=O)c2ccc(F)cc2)cc1S(=O)(=O)Nc1ccccc1Cl", "inhibition": 70.9}
{"smiles": "O=C(Nc1ccccc1)c1nc[nH]c1C(=O)NCCCCCCNC(=O)c1[nH]cnc1C(=O)Nc1ccccc1", "inhibition": -2.1}
{"smiles": "COCCCNC(=O)c1ccc(Cn2c(=O)c3ccccc3n(Cc3ccccc3C#N)c2=O)cc1", "inhibition": 32.3}
{"smiles": "C=CCc1cccc(/C=N/NC(=O)C(C)Nc2cccc(C)c2)c1O", "note": "(stereo not drawn)", "inhibition": 29}
{"smiles": "CN(C)c1ccc(C=c2c3ccccc3n3c2cc(-c2ccccc2)[n+]3C)cc1", "inhibition": 99.9}
{"smiles": "COc1cccc2c1C(=O)c1c(O)c3c(c(O)c1C2=O)CC(O)(C(C)=NNC(=O)c1ccc(Cl)c(Cl)c1)CC3OC1CC(N)C(O)C(C)O1", "note": "(stereo not drawn)", "inhibition": 92}
{"smiles": "CCc1ccc(/C=C2\\SC(=S)N(CCCC(=O)Nc3cc(C)on3)C2=O)cc1", "inhibition": 75.9}
{"smiles": "C(=N\\Nc1ccc2ccccc2n1)/c1ccc2c(c1)OCCO2", "inhibition": 99.5}
{"smiles": "CCC(c1ccc(O)c(O)c1)C(CC)c1ccc(O)c(O)c1", "note": "(stereo not drawn)", "inhibition": 99}
{"smiles": "CCOC(=O)c1c(SCCN2CCCCC2)n(-c2ccccc2)c(=S)n(-c2ccccc2)c1=O", "inhibition": 97}
{"smiles": "O=C(Nc1ccccc1C(=O)Nc1nnc(C(F)(F)F)s1)c1ccccc1", "inhibition": 60.8}
{"smiles": "O=C(COc1ccc2c(c1)CCC2)Nc1ccccn1", "inhibition": 95.2}
{"smiles": "COc1ccc(/C=C2\\SC(=S)N(CCCC(=O)NNC(=O)c3ccccc3O)C2=O)cc1", "inhibition": 15}
{"smiles": "CCN(CC)S(=O)(=O)c1cccc(C(=O)N/N=C(\\C)c2ccc(O)cc2O)c1", "inhibition": -75.3}
{"smiles": "COc1cc(Nc2c3ccccc3nc3ccccc23)cc(OC)c1OC", "inhibition": 95.9}
{"smiles": "COc1ccc(N(C(=O)CCl)C(C(=O)NC2CCCCC2)c2cccnc2)cc1", "note": "(stereo not drawn)", "inhibition": 82.9}
{"smiles": "O=C(O)c1ccc(N/N=C/c2ccc3nccnc3c2)cc1", "inhibition": 99}
{"smiles": "CC(C)(C)c1ccc(Oc2ccc(N)cc2)cc1", "inhibition": 90.1}
{"smiles": "COc1cc(/C=C2\\SC(=Nc3ccccc3OC)NC2=O)ccc1O", "inhibition": 43.9}
{"smiles": "Nc1nonc1-n1nnc(C(=O)N/N=C/c2cc(Br)ccc2O)c1CNc1ccccc1", "inhibition": 70.2}
{"smiles": "O=C(O)c1ccc(CN2C(=O)c3cccc4c([N+](=O)[O-])ccc(c34)C2=O)cc1", "inhibition": 99.1}
{"smiles": "Cc1cc(C(=O)Nc2cccc(C(=O)O)c2)oc1C", "inhibition": 89.9}
{"smiles": "COc1ccc(C(NC(C)=O)c2ccc3cccnc3c2O)c(OC)c1", "note": "(stereo not drawn)", "inhibition": -5.47}
{"smiles": "O=C(/C=C/c1ccc(Cl)c([N+](=O)[O-])c1)c1ccc(O)cc1", "inhibition": 100}
{"smiles": "CS(=O)(=O)c1ccc(-c2sc3ccccc3c2C#CCCO)cc1", "inhibition": 90.1}
{"smiles": "Cc1ccc(-n2c(N)c(C(=O)Nc3c(C)n(C)n(-c4ccccc4)c3=O)c3nc4ccccc4nc32)cc1", "inhibition": 77.5}
{"smiles": "CC(=O)NC(c1ccc(Cl)cc1Cl)c1ccc2cccnc2c1O", "note": "(stereo not drawn)", "inhibition": 55.7}
{"smiles": "COc1ccc(-n2c(O)c(/C=N/Nc3nc(C)cc(C)n3)c3ccccc3c2=O)cc1OC", "inhibition": -8.04}
{"smiles": "CC(C)(C)c1ccc(Cn2c(=O)cnc3ccccc32)cc1", "inhibition": 88.2}
{"smiles": "CCCCC(=O)NC(c1ccc(OC)cc1)c1ccc2cccnc2c1O", "note": "(stereo not drawn)", "inhibition": 21.2}
{"smiles": "O=C(N/N=C/c1sc(N2CCOCC2)nc1-c1ccccc1)c1cccc(S(=O)(=O)N2CCCC2)c1", "inhibition": 52}
{"smiles": "Cc1cc(NC(c2ccc(Cl)cc2)c2ccc3cccnc3c2O)no1", "note": "(stereo not drawn)", "inhibition": 39.3}
